The source made the active and inactive calls.
Experiments:
[1] = tested on: Plasmodium falciparum Sir2 (PF13_0152, Sir2A); experiment: Plasmodium falciparum Sir2A binding compounds – biochemical, small-molecule microarray, 635 nm fluorescence, primary screen (AID 1098); settings: fluorescence 635 nm, higher = more signal;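 also: score merges spot fluorescence intensity with its signal-to-noise ratio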
[2] = probe aDKK1 binding to arrayed compounds – biochemical, biotinylated probe, 635/667 nm fluorescence, primary screen (AID 1099); settings: small-molecule microarray, higher = more signal;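 also: score merges 667nm spot fluorescence with signal to noise across triplicate slides; reference of the scale not given here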
[3] = probe aCHRDL2 binding to arrayed compounds – biochemical, biotinylated probe, 635/667 nm fluorescence, primary screen (AID 1100); settings: small-molecule microarray, higher = more signal
[4] = change in splice reporter luminescence, either direction, cell-based, HEK293, spliceosome inhibition project, primary screen (AID 1101); settings: HEK293 splicing luciferase reporter, 24 h, higher = more signal, called active from +8 up or from −8 down;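 also: HEK293 cells carrying a splicing-competent luciferase reporter gene; test concentration not given here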
[5] = molecular target: Fibroblast growth factor 10 (Homo sapiens) (UniProt O15520); experiment: compounds binding fibroblast growth factor 10 – biochemical, small-molecule microarray, 635 nm fluorescence, primary screen (AID 1102); settings: FGF10 binding, fluorescence 635 nm, higher = more signal
Sequence of Fibroblast growth factor 10 (Homo sapiens) (O15520 whole entry, looked up): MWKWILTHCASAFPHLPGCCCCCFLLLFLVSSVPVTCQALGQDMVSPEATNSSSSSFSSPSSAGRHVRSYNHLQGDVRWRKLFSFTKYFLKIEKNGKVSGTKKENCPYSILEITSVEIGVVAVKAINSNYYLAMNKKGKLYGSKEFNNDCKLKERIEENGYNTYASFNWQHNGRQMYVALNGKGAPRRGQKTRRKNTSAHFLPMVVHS

[6] = tested on: glycogen synthase kinase-3 (GSK3A per assay name; protocol says GSK3B); experiment: compounds binding glycogen synthase kinase-3 – biochemical, small-molecule microarray, 635 nm fluorescence, GSK3A, primary screen (AID 1103); settings: fluorescence 635 nm, higher = more signal; also: the record names both GSK3A and GSK3B
[7] = molecular target: Epidermal growth factor receptor (Homo sapiens) (UniProt P00533); experiment: compounds binding epidermal growth factor receptor – biochemical, small-molecule microarray, 635 nm fluorescence, primary screen (AID 1104); settings: EGFR binding, higher = more signal;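 also: score merges 667 nm emission intensity with spot signal to noise over triplicate slides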
Sequence of Epidermal growth factor receptor (Homo sapiens) (P00533 whole entry, looked up): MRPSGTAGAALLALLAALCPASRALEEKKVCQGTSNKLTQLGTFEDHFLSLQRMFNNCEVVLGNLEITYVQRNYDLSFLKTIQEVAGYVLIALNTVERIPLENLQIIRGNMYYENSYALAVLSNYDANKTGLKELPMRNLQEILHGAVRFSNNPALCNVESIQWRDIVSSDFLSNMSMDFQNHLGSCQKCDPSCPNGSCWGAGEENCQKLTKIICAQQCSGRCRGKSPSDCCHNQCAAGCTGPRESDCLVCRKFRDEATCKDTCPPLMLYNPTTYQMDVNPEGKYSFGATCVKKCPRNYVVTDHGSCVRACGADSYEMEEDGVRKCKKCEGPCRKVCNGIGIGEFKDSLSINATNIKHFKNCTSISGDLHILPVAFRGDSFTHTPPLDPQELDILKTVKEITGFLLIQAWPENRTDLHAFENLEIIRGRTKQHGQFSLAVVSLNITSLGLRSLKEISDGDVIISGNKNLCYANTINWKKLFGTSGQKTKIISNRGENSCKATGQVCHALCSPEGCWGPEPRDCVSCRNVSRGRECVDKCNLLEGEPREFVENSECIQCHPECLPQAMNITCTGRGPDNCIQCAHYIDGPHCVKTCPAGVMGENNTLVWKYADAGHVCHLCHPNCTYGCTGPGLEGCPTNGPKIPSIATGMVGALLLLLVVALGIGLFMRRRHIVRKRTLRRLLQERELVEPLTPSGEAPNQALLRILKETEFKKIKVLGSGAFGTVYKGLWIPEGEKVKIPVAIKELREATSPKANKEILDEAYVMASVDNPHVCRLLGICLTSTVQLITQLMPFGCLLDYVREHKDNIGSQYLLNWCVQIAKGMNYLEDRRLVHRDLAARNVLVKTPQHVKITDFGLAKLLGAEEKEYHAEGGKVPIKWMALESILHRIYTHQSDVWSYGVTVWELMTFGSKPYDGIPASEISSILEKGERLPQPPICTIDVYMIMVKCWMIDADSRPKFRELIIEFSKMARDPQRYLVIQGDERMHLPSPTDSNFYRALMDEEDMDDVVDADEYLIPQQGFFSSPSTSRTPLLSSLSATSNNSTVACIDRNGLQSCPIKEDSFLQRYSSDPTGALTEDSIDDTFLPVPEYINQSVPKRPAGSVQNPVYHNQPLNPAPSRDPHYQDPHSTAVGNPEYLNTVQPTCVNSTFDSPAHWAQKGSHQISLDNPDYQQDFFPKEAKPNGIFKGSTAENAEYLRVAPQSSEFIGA

[8] = molecular target: Follistatin-related protein 3 (Homo sapiens) (UniProt O95633); experiment: compounds binding follistatin-related protein 3 – biochemical, small-molecule microarray, 635 nm fluorescence, primary screen (AID 1105); settings: FSTL3 binding, higher = more signal;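 also: score merges emission near 667 nm and signal to noise per printed spot across three slides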
Sequence of Follistatin-related protein 3 (Homo sapiens) (O95633 whole entry, looked up): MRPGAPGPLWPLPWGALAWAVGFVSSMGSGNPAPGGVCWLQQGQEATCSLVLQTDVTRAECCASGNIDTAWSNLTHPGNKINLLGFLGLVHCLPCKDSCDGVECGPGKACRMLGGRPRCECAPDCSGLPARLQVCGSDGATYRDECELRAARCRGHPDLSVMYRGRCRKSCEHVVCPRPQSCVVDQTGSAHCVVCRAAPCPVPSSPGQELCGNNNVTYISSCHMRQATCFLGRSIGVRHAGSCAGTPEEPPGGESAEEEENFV

[9] = molecular target: Dickkopf-related protein 1 (Homo sapiens) (UniProt O94907); experiment: small molecules binding DKK1 protein – biochemical, small-molecule microarray, 635 nm fluorescence scan, primary screen (AID 1106); settings: higher = more signal;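 also: score merges emission near 667 nm with signal to noise over three replicate slides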
Sequence of Dickkopf-related protein 1 (Homo sapiens) (O94907 whole entry, looked up): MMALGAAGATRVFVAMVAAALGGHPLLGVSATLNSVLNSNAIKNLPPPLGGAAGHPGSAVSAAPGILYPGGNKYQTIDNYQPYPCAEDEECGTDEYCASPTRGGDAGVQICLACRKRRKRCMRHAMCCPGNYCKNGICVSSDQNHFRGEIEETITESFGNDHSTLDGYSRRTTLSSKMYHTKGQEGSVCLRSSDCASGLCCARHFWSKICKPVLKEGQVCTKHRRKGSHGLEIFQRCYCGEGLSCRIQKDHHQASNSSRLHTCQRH

[10] = tested on: Inhibin beta A chain (activin A); experiment: small molecules binding activin A – biochemical, small-molecule microarray, 635 nm fluorescence scan, primary screen (AID 1107); settings: INHBA, higher = more signal;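 also: mouse activin A protein probed at 4.33 µg/mL on printed slides; score merges bound-protein fluorescence near 667 nm with spot signal-to-noise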

SMILES | composite z-score [1] | composite z-score [2] | composite z-score [3] | z-score [4] | composite z-score [5] | composite z-score [6] | composite z-score [7] | composite z-score [8] | composite z-score [9] | composite z-score [10]
CCN1C(=O)[C@H]2[C@H]3[C@H](O)[C@H](O)CC(=NOCc4ccccc4)[C@@H]3CC[C@H]2C1=O | 0.119 | 0.214 | -0.585 | -1.02 (inactive) | 0.302 | 0.478 | 0.33 | 0.51 | 0.267 | 0.383
CC(CCN1CCc2nc(-c3ccccc3)c(-c3ccccc3)cc2C1)=NOC(C)CN1CCCCc2nc(C)c(C)cc21 (stereo not given) | 0.646 | -0.0421 | 0.318 | -0.0114 (inactive) | 0.593 | 0.746 | 0.964 | 0.609 | 0.77 | 1.15
CCCC[C@@H]1C[C@H]1[C@@H](NS(=O)(=O)c1cccc2cccnc12)c1ccc(-c2ccccc2)cc1 | -0.383 | 0.583 | 1.09 | 1.19 (inactive) | 0.0068 | -0.356 | -1.26 | -0.417 | -0.475 | 0.76
COC(=O)CC=C[C@H](C)[C@H](CO)NS(=O)(=O)c1ccc(C)cc1 | 0.227 | -0.397 | -0.707 | 0.636 (inactive) | 0.62 | 0.252 | 0.573 | 0.48 | 0.987 | -0.273
O=C1[C@H]2[C@H]3[C@H](O)[C@H](O)CC(=NOC[C@@H](O)COCc4ccco4)[C@H]3CC[C@H]2C(=O)N1Cc1ccc2c(c1)OCO2 | 0.285 | 0.534 | -1.5 | 0.204 (inactive) | 0.11 | 1.28 | 0.986 | 0.83 | 1.39 | 0.0751
C=CC[C@]1(C(=O)NCc2ccccc2)N=C(c2ccc(OCCCO)cc2)O[C@H]1c1ccccc1 | 0.689 | 0.213 | 1.06 | 0.332 (inactive) | 0.462 | 0.165 | -0.29 | 0.291 | -0.328 | 0.173
CC(=O)C[C@H](O)[C@@H](NC(=O)OC(C)(C)C)C(C)C | -0.276 | -0.186 | -0.306 | -0.797 (inactive) | -0.456 | -1.45 | -0.397 | -0.441 | -0.31 | 0.123
CC(C)NC(=O)[C@@]1(c2ccc([N+](=O)[O-])cc2)CC(=O)N(CC23CC4CC(CC(C4)C2)C3)[C@@H]1c1ccc(CO)cc1I | 0.504 | 0.921 | 0.197 | 0.278 (inactive) | 0.0738 | 1.12 | 0.353 | 0.252 | 0.208 | 0.197
COc1ccc(-c2ccc3c(n2)CCCN3CC(O)CN2CCCc3nc(C)c(C)cc32)cc1 (stereo not given) | 0.879 | 0.323 | 0.386 | -0.155 (inactive) | 0.817 | 0.871 | 0.691 | 0.995 | 1.39 | 1.6
C=CCOC(=O)[C@H]1[C@@H]2C(=O)O[C@@H](c3ccccc3)[C@@H](c3ccccc3)N2[C@@H](c2ccc(OCCOC(=O)[C@H]3C[C@H]4C(=O)N5CCC[C@H]5C(=O)N4[C@H]3c3cccc(OCCO)c3)cc2)[C@]12C(=O)Nc1ccc(I)cc12 | 2.03 | 2.12 | 1.36 | 1.1 (inactive) | 1.4 | 1.37 | 1.02 | 1.41 | 1.22 | 1.47
CC(C)N1CC=CC23O[C@@H]4C=CCCOC(=O)C4[C@H]2C(=O)N(CCCCCCO)[C@@H]3C1=O (stereo not given in full) | 0.627 | -0.201 | 0.587 | 1.59 (inactive) | -1.03 | -1.13 | -1.13 | -1.22 | -1.59 | 0.12
CC(C)OC(=O)C=C1C[C@@H](c2ccc(C#N)cc2)O[C@@H](c2ccc(C#N)cc2)O1 | 1.07 | 0.738 | 0.407 | -0.159 (inactive) | 1.44 | 1.29 | 0.87 | 1.4 | 0.189 | -0.106
CO[C@@H]1COC(=O)CC=C[C@@H](C)[C@H](OC)COC(=O)[C@H](COCc2ccccc2)NC(=O)CC=C[C@H]1C | 1.56 | -0.516 | -1.15 | 0.0688 (inactive) | 0.303 | -0.112 | 0.461 | 0.689 | 0.444 | 1.87
COC(=O)[C@H](C)NC(=O)CCC1CC(OC(=O)NCc2cccc3ccccc23)CC2(CCCC(COC(=O)NCC3CCCCC3)O2)O1 (stereo not given in full) | 0.534 | -0.0762 | -0.86 | -0.397 (inactive) | 1.47 | 1.36 | 1.15 | 1.08 | 0.528 | -0.564
O=C1CCCC2OC12C(O)CCc1ccccc1 (stereo not given) | -0.2 | -0.45 | -0.503 | 0.00999 (inactive) | 0.558 | 0.263 | 0.548 | 0.495 | 0.372 | 0.399
COc1ccc(O[C@H]2C=C[C@@H](c3ccccc3)O[C@@H]2COC(=O)CCC(C)=NO[C@@H](C)c2cc(-c3c(C)cc(C)cc3C)no2)cc1 | -0.0775 | -0.344 | 0.268 | -0.398 (inactive) | -1.05 | -2.04 | -0.747 | -1.39 | -0.872 | 0.934
CC(C)=NOCc1cccc(-c2cc(-c3ccccc3)no2)c1 | 0.379 | -0.208 | -0.609 | 0.342 (inactive) | 0.637 | 0.787 | -0.137 | 0.597 | 0.494 | -0.21
Cc1cc(C)c(-c2cc([C@H](C)ON=C3[C@H]4CCn5c(=O)n(-c6ccccc6)c(=O)n5[C@H]4[C@H](O)[C@@H]4O[C@H]34)on2)c(C)c1 | 0.167 | -0.255 | -0.48 | 2.01 (inactive) | 0.501 | 0.253 | 0.377 | 0.801 | 0.88 | -0.0289
CC(CCN1CCCCc2nc(C)c(C)cc21)=NOC(C)CN1CCCCc2nc(C)c(C)cc21 (stereo not given) | 1.62 | -0.142 | -0.595 | 0.127 (inactive) | 1.07 | 1.33 | 1.58 | 1.42 | 1.68 | 0.908
CO[C@H]([C@@H](C)[C@H](OC)c1ccccc1)[C@H](C)[C@@H](OC)[C@H](C)C(C)=O | -0.275 | -0.442 | -0.117 | 0.116 (inactive) | 0.173 | -0.641 | -0.577 | -0.523 | 0.345 | 0.782
COc1ccc(O[C@H]2C=C[C@@H](c3ccccc3)O[C@@H]2COC(=O)CCC(C)=NOC[C@@H](C)[C@H](OCc2ccccc2)C(C)C)cc1 | -0.886 | -0.366 | -0.529 | 0.292 (inactive) | -0.433 | -0.662 | -0.706 | -0.629 | -0.698 | 0.553
CC(C)=C1C(=O)C(c2ccccc2)=C2CN3C(=O)N(CCc4ccccc4)C(=O)[C@]3(Cc3ccc(F)cc3)[C@H]21 | -0.0467 | 0.993 | 1.21 | 0.762 (inactive) | -0.625 | -0.643 | -2.06 | -0.655 | -1.92 | 0.51
c1ccc(C2NCCc3c2[nH]c2ccccc32)cc1 (stereo not given) | -0.214 | -0.227 | 0.412 | -0.231 (inactive) | 0.269 | -0.704 | 0.112 | -0.142 | 0.0559 | 0.586
CO[C@H]1COC(=O)[C@@H]2CCCN2C(=O)CC=C[C@@H](C)[C@H](OC)COC(=O)CC=C[C@@H]1C | 0.401 | -0.569 | -1.28 | -0.555 (inactive) | 1.09 | 1.06 | 1.64 | 1.47 | 1.63 | 1.5
COC(=O)[C@H](C)NC(=O)CCC1CC(OC(=O)NCCc2ccc(F)cc2)CC2(CCCC(COC(=O)NCCc3ccc(Cl)cc3)O2)O1 (stereo not given in full) | 0.316 | 0.0144 | -0.615 | -0.137 (inactive) | 1.07 | 0.987 | 0.344 | 1.29 | 1.05 | 0.0063
CO[C@@H]1COC(=O)[C@@H]2CCCN2C(=O)[C@@H](C)COC(=O)[C@H](COCc2ccccc2)NC(=O)CC=C[C@H]1C | 0.385 | -0.559 | -0.664 | -0.425 (inactive) | 0.613 | 0.575 | 0.239 | 0.478 | 0.356 | -0.235
CCOC(=O)CCN1C(=O)[C@H]2[C@H]3[C@H](O)[C@H](O)CC(=NNC(=O)OCc4ccc(OC)cc4)[C@@H]3CC[C@H]2C1=O | 0.0745 | -0.0545 | -0.476 | 0.454 (inactive) | 0.567 | 0.754 | 0.593 | 1.32 | 0.819 | 0.334
